DT40 TDP1 CPT = DT40-hTDP1 cell growth loss with CPT. chicken DT40 Tdp1-/-;hTDP1 cells + 20 nM CPT, ATP luminescence, 48 h. Potency, µM (doses to about 46.2 µM), inactives show at the highest dose activity change, negative = growth inhibition, actives largely listed as inhibitors. 420,000 tested, 12% active; also: % is scaled to controls: 0 for no effect and ±100 for the full control effect; nearly all actives have a fitted effect of over 55% in size
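Chicken DT40 Tdp1-/- cells stably complemented with human TDP1 were seeded at 400 cells/well in medium containing 20 nM camptothecin, exposed to pin-transferred compounds, and grown at 37 °C for at least 48 hr. Viability was read as ATP luminescence.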
ATXN viability = reduces viability in counter-screen for ATXN expression inhibitors | S2 cells (HEK-293 line with an ATXN2-luciferase reporter) viability, CellTiter-Fluor protease fluorescence, 24 h | Potency, µM (doses to about 56.7 µM), actives largely listed as cytotoxic | 400,000 tested, 0.49% active | AID 651635; also: nearly all actives have a fitted effect of over 40% in size
TGFb inhibitor = TGF-b pathway inhibition | HepG2 CAGA-GFP TGF-b/SMAD3 reporter, GFP fluorescence, 18 h; TGF-beta stimulated, 500 pg/mL final | Potency, µM (doses to about 46.1 µM), without a hit: at the highest dose activity, negative = inhibition, hits mostly inhibitors | 410,000 tested, 1.2% active | AID 588855; also: % is scaled to controls: 0 for no effect and ±100 for the full control effect; nearly all actives have a fitted effect of over 65% in size
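HEPG2 CAGA-GFP reporter cells (1000/well, DMEM with 1% FBS) received compounds, then recombinant TGF-beta at 500 pg/mL final for 18 hours at 37 degrees C. Per-cell GFP summed per well was normalised to unstimulated and stimulated DMSO controls before curve fitting.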
HepG2 tox = counter-screen for TGF-b inhibitors: cytotoxicity in HepG2 cells. HepG2 CAGA-GFP viability, ATP luminescence, 18 h. 410,000 tested, 0.76% active. AID 588856. Potency, µM (top dose mostly 46.1 µM), for inactives: at the top dose activity change, negative = cytotoxicity, most hits filed as cytotoxic
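HepG2 CAGA-GFP cells (1000/well, DMEM with 1% FBS) received compound, then TGF-beta at 500 pg/mL final, and were incubated 18 hours at 37 degrees C. Viability was read by CellTiter-Glo luminescence. Media-only wells were set as complete cell-killing and DMSO as no toxicity.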
TDP1 cell noCPT = qHTS for Inhibitors of human tyrosyl-DNA phosphodiesterase 1 (TDP1): qHTS in cells in absence of CPT. Potency, µM (highest dose often 46.2 µM), inactives show top-dose activity change, negative = growth inhibition, hits mostly inhibitors. AID 686978, 2013. 420,000 tested, 15% active. DT40 Tdp1-/- hTDP1 cells, no CPT, ATP luminescence, 48 h; also: % is scaled to controls: 0 for no effect and ±100 for the full control effect; nearly all actives have a fitted effect of over 55% in size
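Chicken DT40 Tdp1-/- cells complemented with human TDP1, screened without camptothecin (DMSO vehicle only), 400 cells/well. Compounds pin-transferred, cells incubated at 37 °C for at least 48 hr. Growth read as ATP-dependent luminescence (CellTiter-Glo, 30 min at RT).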
ATXN2 expr inh = reduces ATXN2 reporter expression in HEK-293 cells; AID 1745845; Potency, µM (top dose mostly 57 µM), without a hit: top-dose activity change, negative = inhibition, most hits filed as inhibitors; HEK-293 ATXN2-luciferase reporter, luminescence, 24 h; 360,000 tested, 0.72% active; also: % is scaled to controls: 0 for no effect and ±100 for the full control effect; nearly all actives have a fitted effect of over 55% in size
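qHTS (up to 57 uM final) was run with 24 h compound exposure of reporter cells at 37 °C. Each well was multiplexed: SteadyGlo luminescence measured ATXN2-luciferase expression after a fluorogenic Gly-Phe-AFC viability readout (25 uM final).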
Starred values were filed as active, the others as inactive; i = inactive; ? = inconclusive; / = not tested or not shown. In the library only some 17% were active in any assay of this set; here they are far more common. Calls follow the shape of the dose curve; as a rule, active = well fitted curve in the direction sought with a large enough effect; inconclusive = small, poorly fitted or top-dose-only effect, or another doubt; inactive = no such curve, though single readings can be large; an effect the other way counts as inactive or inconclusive. Potency is read from the fitted curve at half-maximal effect.

SMILES | DT40 TDP1 CPT | ATXN viability | TGFb inhibitor | HepG2 tox | TDP1 cell noCPT | ATXN2 expr inh
Cc1sc2ncn(CC(=O)N3CCN(c4ccccn4)CC3)c(=O)c2c1S(=O)(=O)N1CCC(C)CC1 | 4% | ? | 20% | -6% | -20% | 26%
CC(=O)N1c2ccc(S(=O)(=O)NCC3CCC(C(=O)Nc4ccc(C)cc4)CC3)cc2CC1C (centres undefined) | ? | / | -5% | -15% | ? | /
O=C(N/N=C/c1cccs1)c1cccnc1 | 1% | i | 12% | 4% | 23µM* | 4%
Cc1ccc(C)c2[nH]c(=O)c(CN(CC3CCCO3)S(=O)(=O)c3ccc4c(c3)OCCO4)cc12 (centres undefined) | ? | ? | ? | -12% | 16µM* | 1%
COc1ccc(CCNC(=S)Nc2ccc(OC)cc2)cc1 | ? | i | -20% | -27% | ? | 2%
O=C(c1cccc(S(=O)(=O)N2CCOCC2)c1)N1CCN(S(=O)(=O)c2cccs2)CC1 | 4% | i | 9% | 1% | -24% | /
CCn1nc(C)cc1C(=O)Sc1cccc(Cl)c1 | 3.7µM* | i | ? | -34% | 4.1µM* | -1%
O=C(Cc1ccccc1)N1CCN(c2ccc([N+](=O)[O-])cc2)CC1 | ? | ? | -5% | -25% | ? | -14%
Cn1c(-n2c(-c3ccco3)nc3ccccc3c2=O)nc2ccccc21 | 3.7µM* | ? | 3% | -28% | 5.8µM* | 28%
CNC(=O)N1c2ccccc2CCc2ccccc21 | -23% | ? | 1% | -7% | ? | /
O=C(NN1CCOCC1)c1cc(-c2ccc(Br)s2)nc2ccccc12 | ? | i | ? | -6% | ? | /
CC(=O)O[C@]1(C(C)=O)CC[C@H]2[C@@H]3C=CC4=CC(=O)C=C[C@]4(C)[C@H]3CC[C@@]21C | ? | i | -11% | -18% | 15µM* | -20%
COc1cccc(NC2=C(Cl)C(=O)OC2OC(=O)c2ccco2)c1 (centres undefined) | 12µM* | i | -2% | -13% | 15µM* | -11%
Clc1ccccc1OCCNc1nc(NCC2CC2)nc2ccsc12 | 16µM* | ? | ? | -33% | 8.2µM* | ?
Cc1nc2sc(C(=O)N(C)Cc3ccccc3)c(NC(=O)c3ccccc3)c2c(C)c1Cl | ? | ? | 6% | 0% | 16µM* | 7%
CCN1C(=O)N[C@@H](c2ccc(Br)cc2)C(C(=O)OC)=C1C | ? | i | ? | -1% | ? | -7%
CON=C(C(=O)N[C@@H]1C(=O)N2C(C(=O)O)=C(Cn3ccc(=N)n3CCO)CS[C@H]12)c1csc(N)n1 | / | / | / | / | / | 2%
CCN1C(=O)[C@@H]2[C@@H](c3ccc(-c4ccc(Cl)c(Cl)c4)cc3)N3CCC[C@@]3(C(=O)OC)[C@@H]2C1=O | 8.2µM* | i | ? | -23% | 7.3µM* | ?
CC(C)(C)c1nnc(N/N=C/c2ccccc2)n(N)c1=O | -1% | i | 9% | -3% | ? | 11%
COc1c(F)c(F)c(C(=O)Nc2ccc3oc(-c4ccncc4)nc3c2)c(F)c1F | -10% | i | 6% | 19% | -18% | 1%
CCC1=C(OC(=O)N(CC)CC)N2C(=O)OC(=NCCc3c[nH]c4ccccc34)[C@]2(Cc2ccccc2)[C@H]2C1=CC[C@H]1C(=O)NC(=O)[C@H]12 | ? | ? | ? | -55% | 16µM* | ?
CCc1nc2ccc(C(=O)NCCCn3ccnc3)cn2c1N(C)CCCc1ccccc1 | 18µM* | i | -9% | -31% | ? | -10%
O=C(NCc1cccnc1)c1c[nH]c2cc3c(cc2c1=O)OCCO3 | 10µM* | i | -10% | -24% | 5.8µM* | 33%
CCOc1ncccc1C(=O)N1CCN(C(c2ccccc2)c2ccccc2)CC1 | 13µM* | ? | -4% | -25% | 13µM* | -31%
CC1CN(S(=O)(=O)c2ccc(CN3C(=O)c4cccnc4C3=O)s2)c2ccccc2O1 (centres undefined) | -18% | i | 6% | 10% | 7% | -9%
SMILES | DT40 TDP1 CPT | ATXN viability | TGFb inhibitor | HepG2 tox | TDP1 cell noCPT | ATXN2 expr inh
CCCC(O)(c1ccc(CC)cc1)C(CN1CCOCC1)c1ccccc1 (centres undefined) | 16µM* | i | ? | -28% | 18µM* | -23%
O=C(COc1ccc(F)cc1)Nc1ccc2c(c1)OCCO2 | ? | i | 2% | -12% | -5% | 8%
CCc1cccc(NC(=O)Cn2cc(C=O)c3ccccc32)c1 | 9.2µM* | i | ? | -25% | 10µM* | /
CC(=O)c1ccc(NC(=O)N2CCN(c3cccc(Cl)c3)CC2)cc1 | 12µM* | i | -13% | -16% | 12µM* | -7%
CC1(C)CC(=O)C(CSC(=O)c2ccccc2)C(=O)C1 | 13µM* | ? | -17% | -1% | 13µM* | /
O=C1/C(=C/c2ccccc2)CCc2ccc(Cl)nc21 | 2.6µM* | ? | 20µM* | -35% | 4.6µM* | ?
CC(C(=O)Nc1ccc(Cl)cc1Cl)N1C(=O)NC2(CCCCCCC2)C1=O (centres undefined) | ? | i | ? | -37% | ? | -18%
Cc1cc(NCc2ccccc2)nc(N2CCOCC2)n1 | -12% | i | -23% | 0% | -9% | 7%
Cc1nc2ccc(NS(=O)(=O)c3cccc([N+](=O)[O-])c3)cc2s1 | 18µM* | i | 0% | 1% | 15µM* | -22%
COc1ccc2nc3cccc(OC)c3nc2c1 | ? | ? | -4% | 6% | ? | -14%
O=C(CN1C(=O)C2CCCCN2c2ccc(C(=O)N3CCCC3)cc21)NCc1ccc(F)cc1 (centres undefined) | -20% | i | -11% | 4% | -15% | 6%
CC(C)c1nc2ccccc2c2nnc(SCC(=O)NCc3ccco3)n12 | 16µM* | i | 7% | -13% | ? | 8%
COc1ccc(C(=O)OCc2cc(=O)n3c(C)csc3n2)cc1F | ? | i | ? | -54% | ? | 55%
CC1CCCCC1NC(=O)COC(=O)c1ccc(N(C)C)cc1 (centres undefined) | ? | i | 14% | -21% | 13µM* | -2%
CCCN(C(=O)c1cc2c(s1)-c1ccccc1SC2)c1ccccc1F | ? | / | / | -30% | 16µM* | /
CCN(CC)C(=O)c1cccc(NC(=O)c2ccccc2OCc2c(C)noc2C)c1 | -29% | i | -10% | -26% | ? | /
COc1ccc(CNc2ncnc3c2c(-c2ccccc2)cn3-c2ccccc2)cc1 | ? | i | -5% | -3% | 21µM* | 1%

Screens (PubChem)
